The text below walks through data of PubChem BioAssay (NCATS).

For test [1], the target named is Hexokinase-4 (Homo sapiens) + Glucokinase regulatory protein (Homo sapiens) (UniProt P35557+Q14397). Description: qHTS assay for inhibitors of recombinant human GCK-GKRP interaction: HTRF assay (AID 743207).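 Note: 0% = DMSO with GCK present and -100% = DMSO wells lacking GCK.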 In outline: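 GST-GCK and FLAG-GKRP (5 nM each) were combined with 2 uM S6P in pH 7.1 Hepes/MgCl2/KCl/DTT buffer, then compound and anti-FLAG XL665/anti-GST K antibodies were added. After 60 min at room temperature, HTRF 665/615 nm emission was read.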
Sequence of Hexokinase-4 (Homo sapiens) + Glucokinase regulatory protein (Homo sapiens) (P35557 whole entry, looked up): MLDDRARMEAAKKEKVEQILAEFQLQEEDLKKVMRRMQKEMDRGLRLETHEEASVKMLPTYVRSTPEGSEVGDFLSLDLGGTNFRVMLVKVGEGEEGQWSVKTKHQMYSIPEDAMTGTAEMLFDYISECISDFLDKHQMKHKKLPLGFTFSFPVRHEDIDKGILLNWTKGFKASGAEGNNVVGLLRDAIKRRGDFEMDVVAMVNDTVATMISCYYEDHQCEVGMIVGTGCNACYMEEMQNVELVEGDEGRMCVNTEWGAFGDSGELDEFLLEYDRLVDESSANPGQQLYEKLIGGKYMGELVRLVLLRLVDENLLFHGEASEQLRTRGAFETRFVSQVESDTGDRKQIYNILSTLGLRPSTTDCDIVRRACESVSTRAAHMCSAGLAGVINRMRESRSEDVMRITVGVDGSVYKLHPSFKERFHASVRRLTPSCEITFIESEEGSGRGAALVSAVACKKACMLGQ
Sequence of Hexokinase-4 (Homo sapiens) + Glucokinase regulatory protein (Homo sapiens) (Q14397 whole entry, looked up): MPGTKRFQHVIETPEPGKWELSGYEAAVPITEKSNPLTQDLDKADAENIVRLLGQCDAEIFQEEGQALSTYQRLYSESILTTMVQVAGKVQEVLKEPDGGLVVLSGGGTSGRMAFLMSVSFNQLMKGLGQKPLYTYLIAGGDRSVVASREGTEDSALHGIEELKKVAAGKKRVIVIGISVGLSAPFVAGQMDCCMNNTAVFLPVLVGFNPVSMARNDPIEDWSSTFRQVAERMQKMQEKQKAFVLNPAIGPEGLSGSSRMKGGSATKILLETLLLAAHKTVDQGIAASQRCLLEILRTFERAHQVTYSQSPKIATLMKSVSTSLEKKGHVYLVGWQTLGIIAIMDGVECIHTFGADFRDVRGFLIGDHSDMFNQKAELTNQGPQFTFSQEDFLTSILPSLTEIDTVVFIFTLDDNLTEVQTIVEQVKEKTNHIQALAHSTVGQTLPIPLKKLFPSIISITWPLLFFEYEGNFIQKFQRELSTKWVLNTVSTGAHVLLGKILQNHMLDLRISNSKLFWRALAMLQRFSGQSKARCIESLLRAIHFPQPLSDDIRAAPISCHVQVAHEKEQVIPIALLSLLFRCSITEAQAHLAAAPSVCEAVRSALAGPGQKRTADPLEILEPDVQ

The nature of test [2]: qHTS Assay for Identifying Gametocytocidal Compounds (AID 743244).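 Note: % is set by controls: 0 for no effect and ±100 for the full control effect; actives lower the fluorescent signal which means gametocytes are killed.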 The settings on record: P. falciparum 3D7 stage III-V gametocytes, alamarBlue, 72 h; max response: stronger effect = lower value. In outline: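 Stage III–V gametocytes of P. falciparum 3D7 were seeded at 20,000 cells/well onto pre-dispensed compounds. After 72 h, 37 °C, 5% CO2, alamarBlue was added for another 24 h.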

Test [3] can be described thus: qHTS assay for cell viability of HEK293 cells (AID 743288). Note: % is set by controls: 0 for no effect and ±100 for the full control effect; nearly all actives have a fitted effect of over 50% in size. To be noted: ATP luminescence (CellTiter-Glo), 18 h; max response: stronger effect = lower value. In outline:
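After 18 h compound exposure at 37 C, parental HEK293 cells (2,000/well) are lysed with CellTiter-Glo and luminescence is read following 30 min at room temperature.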

Test [4] is described as follows: qHTS assay for cell viability of the p53RE-bla HCT-116 cell line (AID 743292). Note: % is set by controls: 0 for no effect and ±100 for the full control effect; nearly all actives have a fitted effect of over 55% in size. In outline:
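Readout: CellTiter-Glo luminescence after 30 min RT. Treatment: compounds in DMSO, 16 h, 37 C. Cells: CellSensor p53RE-bla HCT-116, 4,000/well, preincubated 5 h.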

Test [5] is described as follows: qHTS profiling of the MIPE4 collection as inhibitors of Plasmodium falciparum (3D7) proliferation (AID 743344; call rule not given here;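 note: scaled between DMSO vehicle wells and 0.29 µM artemisinin as full inhibition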). To be noted: P. falciparum 3D7 in erythrocytes, SYBR Green DNA fluorescence, 72 h; at 28.5 µM (top of the series) unless noted. In outline:
(§1)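 Parasite DNA was quantified by SYBR Green I fluorescence (ex 485, em 535 nm) after overnight lysis in saponin/Triton buffer at room temperature. Cultures at 0.3% parasitemia and 2.5% hematocrit were first exposed to compound for 72 h at 37 C; signals were normalised to artemisinin (0.29 uM) and vehicle wells.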

The nature of test [6]: qHTS profiling of the MIPE4 collection as inhibitors of Plasmodium falciparum (DD2) proliferation (AID 743345; call rule not given here). The settings on record: P. falciparum Dd2 in erythrocytes, SYBR Green DNA, 72 h; at 28.5 µM (top of the series) unless noted. In outline: as §1
Test [7] is described as follows: qHTS profiling of the MIPE4 collection as inhibitors of Plasmodium falciparum (DD2) proliferation (Rep 2) (AID 743346; call rule not given here). To be noted: P. falciparum Dd2 in erythrocytes, SYBR Green DNA, 72 h; at 28.5 µM (top of the series) unless noted. In outline:
as §1

The nature of test [8]: High-throughput drug toxicity screening in the BPDCN cell line Gen2.2 (AID 1224824; call rule not given here;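 note: cells exposed to compounds for 48 h before reading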). To be noted: Gen2.2 BPDCN cells; at 45.8 µM (top of the series) unless noted. In outline: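 Gen2.2 cells (500/well) in phenol red-free RPMI with 10% FBS were exposed to compounds for 48 h at 37 °C, 5% CO2. Viability was read by CellTiter-Glo luminescence and normalized to DMSO (100%) and 9.2 uM bortezomib (0%).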

Test [9] is described as follows: High-throughput drug toxicity screening in the BPDCN cell line Cal-1 (AID 1224825; call rule not given here). To be noted: Cal-1 BPDCN cell viability, qHTS; at 45.8 µM (top of the series) unless noted. The gist of the method:
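CellTiter-Glo luminescence after 48 h compound exposure; percent activity scaled with DMSO as 100% and bortezomib (9.2 uM final) as 0%. Cal-1 cells seeded at 500/well in RPMI, 10% FBS, no phenol red.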

Test [10] in a line: qHTS assay for measurement of the activity of small molecule inhibitors on Zika virus induced Caspase-3 activity in human iPSC derived neural progenitor cells (hNPCs) (AID 1224857). Note: % of control where 0% means no effect; nearly all actives have a fitted effect of over 65% in size. In outline: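 Values are percent inhibition of virus-induced caspase-3/7 signal, scaled between uninfected cells and ZIKV-infected cells. Infection used 2 FFU/cell for 6 h after 1 h compound exposure.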

Test [11] can be described thus: qHTS assay for measurement of the activity of small molecule inhibitors on Zika virus induced Caspase-3 activity in human astrocytoma cells (AID 1224859).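 Note: plate controls were ZIKV-infected untreated cells for no effect and uninfected cells for full effect.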 In outline: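 Compound added 1 h pre-infection; ZIKV 2 FFU/cell on SNB-19 cells, 6 h, 37 C/5% CO2. Caspase-Glo 3/7 luminescence; values as % inhibition of ZIKV-induced caspase activity.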
The nature of test [12]: qHTS Screen of the MIPE 4.0 Collection Against Ewings Sarcoma (RDES) (AID 1259252). Note: nearly all actives have a fitted effect of over 35% in size. Note: potency is the fitted concentration of half-maximal effect. The gist of the method:
(§2)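 Viability screen: 48 h incubation at 37C, 95% humidity, 5% CO2 with serially titrated compound, followed by CellTiter-Glo readout.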

The nature of test [13]: qHTS Screen of the MIPE 4.0 Collection Against Ewings Sarcoma (TC71) (AID 1259253). Note: nearly all actives have a fitted effect of over 40% in size. Note: potency is the fitted concentration of half-maximal effect. The gist of the method: as §2
The nature of test [14]: qHTS Screen of the MIPE 4.0 Collection Against Ewings Sarcoma (EW8) (AID 1259255).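 For viability: 100% = DMSO-treated cells and 0% = medium-only wells without cells.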 Note: nearly all actives have a fitted effect of over 35% in size. Note: potency is the fitted concentration of half-maximal effect. In outline: as §2
Test [15] can be described thus: qHTS profiling for inhibitors of Plasmodium falciparum (3D7) proliferation (AID 743322).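 Note: infected erythrocytes exposed to compound for 72 h before lysis; 100% = DMSO vehicle wells and 0% = 0.29 µM artemisinin.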 The settings on record: P. falciparum 3D7 proliferation; at 28.7 µM (top of the series) unless noted. The gist of the method:
as §1

A short description of test [16]: qHTS profiling for inhibitors of Plasmodium falciparum (DD2) proliferation (AID 743323; call rule not given here). To be noted: lower = more inhibition; at 28.7 µM (top of the series) unless noted. The gist of the method: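 1536-well qHTS; infected RBCs 0.3% parasitemia/2.5% Hct final; cpd 72 h 37 C 5% CO2; lysis buffer + SYBR Green I, o/n RT dark; FI 485/535; norm. to 0.29 uM artemisinin and DMSO, plate-stack corrected.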

A short description of test [17]: qHTS profiling for inhibitors of Plasmodium falciparum (HB3) proliferation (AID 743324).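 Note: 100% = DMSO vehicle wells and 0% = artemisinin-treated control wells.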 The settings on record: Plasmodium falciparum HB3 blood-stage proliferation; at 28.7 µM (top of the series) unless noted. In outline: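 SYBR Green fluorescence (485 ex/535 em) of lysed cultures, incubated overnight at room temperature in the dark, quantifies parasite DNA. Infected erythrocytes at 0.3% parasitemia and 2.5% hematocrit were exposed 72 h; values normalized to DMSO and 0.29 uM artemisinin controls.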

The nature of test [18]: Cell Proliferation Assay Versus the ED40515 IL2 Independent ATL cell lines (AID 1053194; calls by dose curve). The settings on record: ED40515 IL2-independent ATL cells. In outline:
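CellTiter-Glo luminescence, read after 15 min at RT, gave viability of IL-2-free ED40515 cells (1000/well, RPMI plus 5% FBS) following 48 h drug exposure at 37C. Control wells held DMSO or 9.2 uM bortezomib.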

The nature of test [19]: qHTS profiling of the MIPE4 collection as inhibitors of Plasmodium falciparum (HB3) proliferation (AID 743347; call rule not given here;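 note: plate controls were DMSO vehicle wells for no effect and artemisinin wells for full effect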). The settings on record: P. falciparum HB3 in erythrocytes, SYBR Green DNA, 72 h; at 28.5 µM (top of the series) unless noted. The gist of the method:
as §1

Test [20] in a line: Cell Proliferation Assay Versus the ED40515 IL2 Dependent ATL cell lines (AID 1053195; calls by dose curve). The settings on record: ED40515 IL2-dependent ATL cells. The gist of the method: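 CellTiter-Glo luminescence (15 min, RT) measured viability after 48 hours at 37C; cells were ED40515 +IL2, 1000/well, in phenol red-free RPMI with 5% FBS. Controls: DMSO and 9.2 uM bortezomib.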

Where “and” joins values, the source holds several entries; their conditions need not be identical. Equal entries are not always repeated. Results filed as inconclusive are left out. Calls of active or inactive are those of the source. Unless noted, calls come from the whole dose curve; as a rule, active = well fitted curve in the direction sought with a large enough effect; inconclusive = small, poorly fitted or top-dose-only effect, or another doubt; inactive = no such curve, though single readings can be large; an effect the other way counts as inactive or inconclusive.

In the case of `CC(=O)Oc1ccccc1C(=O)O`, the result in test [1] was inactive. In addition, the max response in test [2] was -2.57% (inactive) and 13.2% (inactive); in [3] it was -2.25% (inactive) and -4.16% (inactive) and -2.23% (inactive). The Potency result in test [4], in test [10] and in [11] was “inactive” throughout. The molecule also displayed a parasite growth, % of DMSO control in test [5] of 93.6%. In test [6], this molecule had a parasite growth remaining, % of DMSO control (lower = more inhibition) of 90.5%. For the same molecule, in test [7], the parasite growth, % of control (lower = inhibition) worked out at 90.6%. Further, the cell viability, % of control (lower = more cytotoxic) in test [8] is 125%. Further, the viability (% of control) in test [9] worked out at 135%. For the same molecule, the values for the Potency in test [12], in test [13] and in [14] were 8.33 µM (active), 18.7 µM (active) and 20.9 µM (active), respectively.

On to `O=C(O)c1ccc(-c2c[nH]c3ccc(-c4ccccc4)cc23)cc1C1CCCC1`, for which, in test [2], the max response was 15.6% (inactive). In addition, in test [15], the remaining parasite growth % (stronger effect = lower value) is -0.426%. In addition, the activity, percent of control in [16] is 0.0014%. Moreover, in [17], the remaining proliferation (% of control), lower = more inhibition is -0.0688%. Besides, the Potency in test [18] is 2.35 µM (active).

With `O=NN(CCCl)C(=O)NCCCl`, the result in test [1] was inactive. The max response in test [2] was 10.6% (inactive) and 5.39% (inactive); in [3], -8.57% (inactive). Moreover, the Potency entry in test [4], in test [10], in test [11], in test [12], in test [13] and in test [14] was “inactive” each time. Further, the cell viability, % of control (lower = more cytotoxic) in test [8] came to 114%. Also, in test [9], the viability (% of control) was found to be 103%.

In the case of `CCC(C)n1ncn(-c2ccc(N3CCN(c4ccc(OC[C@H]5CO[C@](Cn6cncn6)(c6ccc(Cl)cc6Cl)O5)cc4)CC3)cc2)c1=O` (some centres undefined), the max response in [2] was 3.11% (inactive). Further, the remaining parasite growth % (stronger effect = lower value) in [15] is 3.74%. The molecule also displayed an activity, percent of control in test [16] of 7.7%. Besides, the remaining proliferation (% of control), lower = more inhibition in test [17] turned out to be 2.67%. The molecule also had a parasite growth, % of DMSO control in test [5] of 5.41%. This molecule also showed a parasite growth, % of control (lower = inhibition) in test [7] of 37.4%. In test [19], the growth, % of control came to 4.47%. The Potency in [20] was 1.32 µM (active). Also, in [8], the cell viability, % of control (lower = more cytotoxic) turned out to be 92.6%. Besides, the viability (% of control) in test [9] is 93.9%. Moreover, the Potency result in test [10], in test [11], in [13] and in test [14] was “inactive” in each case.
